Measured values taken from PubChem BioAssay AID652208 (Broad Institute, 2013).
Entries with a potency or affinity are not part of this list. The source made the active and inactive calls.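 The calls were made as follows: active = Loss of cell signal with fitted half-effect dose at or below twice the top valid tested dose; inconclusive = Poor fit, or flat fit from -70 to -30 percent; inactive = Half-effect above limit, rising signal, or flat within 30 percent.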

Assay: HEK293T cell cytotoxicity, dose response, cytotoxicity control for HIV Vif inhibitor project, cherry-picks (AID 652208)
Details: HEK293T viability, CellTiter-Glo luminescence, 24 h; series mostly up to 26 µM

| Compound | outcome |
| --- | --- |
| CC(C)(C)NC(=O)CN(Cc1ccc(F)cc1)C(=O)Cn1nnc(-c2ccc(F)cc2)n1 | inactive |
| CCN1c2ccccc2NC2C1C(C(C)=O)C(=O)N2c1ccc(Cl)cc1 (stereo not drawn) | inactive |
| COc1ccc(OC)c(/C=C/c2nc3ccccc3[nH]c2=O)c1 | inactive |
| COc1ccc(C(=O)Nc2cc(OC)c(NC(=O)Nc3ccccc3)cc2OC)cc1 | inactive |
| CCn1c(SCc2nc3ccccc3c(=O)[nH]2)nc2ccccc2c1=O | inactive |
| Cc1cc(C)c2nc3sc(C(=O)N4CCOCC4)c(N)c3cc2c1 | inactive |
| Cc1cc(/C=C2\NC(=S)N(C)C2=O)ccc1N1CCCC1 | inactive |
| CCCn1nnc(NC(=O)C(c2ccccc2)c2ccccc2)n1 | inactive |
| Cc1cccc(C)c1NC(=O)COc1ccc2c(C)c(Cc3ccccc3)c(=O)oc2c1C | inactive |
| CCCCOc1cccc2c(=O)n(CC(=O)Nc3ccc4c(c3)OCCO4)ccc12 | inactive |
| CCCCn1c(-c2ccncc2)nc2c1c(=O)[nH]c(=O)n2CC(C)C | inactive |
| CCN1CCN(c2cc(=O)n(-c3cc(Cl)ccc3C)c(=O)[nH]2)CC1 | inactive |
| COc1ccc(C(=O)Nc2c(Cl)cc(Cl)cc2C(=O)N2CCOCC2)cc1 | inactive |
| CC1Cc2ccccc2N1C(=O)COC(=O)c1ccccc1NCCO (stereo not drawn) | inactive |
| CCN(CC)c1ccc2cc(-c3nnc(-c4ccccc4)o3)c(=O)oc2c1 | inactive |
| CC(C)C(c1nnnn1CC1CCCO1)N1CCN(C2CCCC2)CC1 (stereo not drawn) | inactive |
| O=C(CCCCCn1c(=S)[nH]c2ccc(N3CCOCC3)cc2c1=O)NCc1ccccc1Cl | inactive |
| FC(F)(F)c1nnc2c3ccccc3c(Cl)nn12 | inactive |
| O=C(Nc1ccc2c(c1)nc1n2CCOC1)c1ccccc1 | inactive |

| Compound | outcome |
| --- | --- |
| COC(CNC(=O)C1CCN(C(=O)c2cc3oc(C)cc3n2Cc2c(F)cccc2Cl)CC1)OC | inactive |
| COc1c2ccoc2nc2c(OC)c(OC[C@@H](O)C(C)(C)O)ccc12 | inactive |
| CN(C)c1ccc(/C=C2\SC(=O)N(CCc3nnc(N)s3)C2=O)cc1 | inactive |
| CCCCOc1ncnc2c1[nH]c1ccccc12 | inactive |
| COc1cc(/C=C/C(=O)O)ccc1S(=O)(=O)N1CCCc2ccccc21 | inactive |
| COCc1cc(C)nc(SCC(=O)Nc2cccc3cccnc23)c1C#N | inactive |
| O=C(c1cc(COc2cccc3cccnc23)on1)N1CCC[C@H]1CO | inactive |
| O=C(c1ccc(Cl)c(Cl)c1)N(Cc1ccco1)c1ccc(O)cc1 | inactive |
| COc1ccc(S(=O)(=O)Nc2cc3c(C(C)=O)c(C)oc3c3ccccc23)cc1 | inactive |
| Cc1nnc2ccc(-c3cccc(NS(=O)(=O)c4ccccc4Cl)c3)nn12 | inactive |
| Cc1cc(NS(=O)(=O)c2ccc(NC(=O)c3ccc(Cl)cc3Cl)cc2)no1 | inactive |
| COCCN(C(=O)COC(=O)Cc1ccc(Cl)cc1)c1c(N)n(Cc2ccccc2)c(=O)[nH]c1=O | inactive |
| COc1ccc(CNC(=O)Nc2cccs2)cc1OC | inactive |
| CCn1c(/C=C/c2ccc(F)cc2)nc2ccccc2c1=O | inactive |
| C=CCNc1sc(C(=O)c2ccc(Br)s2)c(N)c1C#N | inactive |
| CCOc1ccc(C(=O)c2cc([N+](=O)[O-])ccc2N2CCOCC2)cc1 | inactive |
| Cc1ccnc(SCC(=O)n2c3c(c4ccccc42)CC(C)CC3)n1 (stereo not drawn) | inactive |
| CC(C)CC(=O)Nc1ccc(-c2nnn(CC(=O)NCc3ccco3)n2)cc1 | inactive |
| COc1cc(CNCc2ccccc2)c(Br)cc1OC1CCCC1 | inactive |
